Experimental data reported in PubChem BioAssay AID1159580 (chemical genetic matrix, 2015).
About 2,000 (36%) of roughly 5,500 compounds were called active. Inconclusive results (about 18%) are left out. This is one part of the list. Unmarked numbers belong to inactive results. No stated cut-off is given here; in the data, active means normalized growth mostly below about 0.91 (no sharp cut-off); inconclusive means no clear call, values can overlap the other calls; inactive means mostly above about 0.92.

Assay: chemical genetic growth profiling, strain panel (AID 1159580);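 further: tested at 20 µM; growth read once vehicle control cultures reached saturation at 30 °C; 1 = growth at the plate median or of vehicle wells; lower values mean less growth of the strain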
Settings: S. cerevisiae deletion strains, growth OD

Q: What does the source list for `Oc1c(Cl)cc(Cl)cc1Sc1cc(Cl)cc(Cl)c1O`?
A: normalized growth (locus YJR066W, strain TOR1, active compounds read low): 0.00096 (active); normalized growth (locus YJR075W, strain HOC1, active compounds read low): 0.962; normalized growth (locus YKL009W, strain mrt4, active compounds read low): 0.956; normalized growth (locus YKL068W, active compounds read low): 0.978; normalized growth (locus YKL085W, strain MDH1 (second series), active compounds read low): 0.973; normalized growth (locus YKL085W, strain MDH1, active compounds read low): 0.973; normalized growth (locus YKL160W, strain elf1, active compounds read low): 0.0607 (active); normalized growth (locus YKR001C, strain vps1, active compounds read low): 1.01; normalized growth (locus YKR026C, strain gcn3, active compounds read low): 0.0616 (active); normalized growth (locus YKR091W, strain srl3, active compounds read low): 0.0572 (active); normalized growth (locus YLL001W, strain dnm1, active compounds read low): 0.0641 (active); normalized growth (locus YLL026W, active compounds read low): 0.0559 (active); normalized growth (locus YLL041C, strain sdh2, active compounds read low): 0.0561 (active); normalized growth (locus YLR027C, strain aat2, active compounds read low): 0.0575 (active); normalized growth (locus YLR039C, strain RIC1, active compounds read low): 0.945; normalized growth (locus YLR058C, strain SHM2, active compounds read low): 0.984; normalized growth (locus YLR102C, strain apc9, active compounds read low): 0.962; normalized growth (locus YLR113W, strain HOG1, active compounds read low): 0.152 (active); normalized growth (locus YLR221C, strain rsa3, active compounds read low): 0.0589 (active); normalized growth (locus YLR258W, strain gsy2, active compounds read low): 0.0608 (active); normalized growth (locus YLR262C, strain YPT6 (second series), active compounds read low): 0.0722 (active); normalized growth (locus YLR262C, strain YPT6, active compounds read low): 1; normalized growth (locus YLR268W, strain sec22, active compounds read low): 0.976; normalized growth (locus YLR320W, strain mms22, active compounds read low): 0.0755 (active); normalized growth (locus YLR330W, strain CHS5, active compounds read low): 0.995; normalized growth (locus YLR342W, strain FKS1 (second series), active compounds read low): 1.05; normalized growth (locus YLR342W, strain FKS1, active compounds read low): 0.0628 (active); normalized growth (locus YLR357W, strain rsc2, active compounds read low): 0.119 (active); normalized growth (locus YLR370C, strain arc18, active compounds read low): 0.0603 (active); normalized growth (locus YLR371W, strain rom2, active compounds read low): 0.994; normalized growth (locus YLR384C, strain iki3, active compounds read low): 0.0584 (active); normalized growth (locus YLR418C, strain cdc73, active compounds read low): 0.979; normalized growth (locus YML016C, strain PPZ1, active compounds read low): 0.991; normalized growth (locus YML032C, strain rad52, active compounds read low): 0.986; normalized growth (locus YML120C, strain ndi1, active compounds read low): 0.0563 (active); normalized growth (locus YML124C, strain tub3, active compounds read low): 0.989; normalized growth (locus YMR058W, strain fet3, active compounds read low): 0.0603 (active); normalized growth (locus YMR078C, strain ctf18, active compounds read low): 0.989; normalized growth (locus YMR125W, strain sto1, active compounds read low): 0.0858 (active); normalized growth (locus YMR129W, active compounds read low): 0.0578 (active); normalized growth (locus YMR205C, strain PFK2, active compounds read low): 0.0864 (active); normalized growth (locus YMR223W, strain ubp8, active compounds read low): 0.991; normalized growth (locus YMR231W, strain pep5, active compounds read low): 0.0649 (active); normalized growth (locus YMR307W, strain GAS1, active compounds read low): 1.17; normalized growth (locus YNL067W, strain RPL9B, active compounds read low): 0.941; normalized growth (locus YNL071W, strain lat1, active compounds read low): 0.0603 (active); normalized growth (locus YNL183C, strain NPR1, active compounds read low): -0.00055 (active); normalized growth (locus YNL209W, strain ssb2, active compounds read low): 0.0572 (active); normalized growth (locus YNL233W, strain BNI4, active compounds read low): 0.966; normalized growth (locus YNL248C, strain rpa49, active compounds read low): 0.0762 (active); normalized growth (locus YNL250W, strain rad50, active compounds read low): 0.98; normalized growth (locus YNL271C, strain bni1, active compounds read low): 0.996; normalized growth (locus YNL298W, strain CLA4, active compounds read low): 0.967; normalized growth (locus YNL307C, strain MCK1, active compounds read low): 0.975; normalized growth (locus YNL322C, strain KRE1 (second series), active compounds read low): 0.0643 (active); normalized growth (locus YNR049C, strain mso1, active compounds read low): 0.0565 (active); normalized growth (locus YNR052C, strain pop2, active compounds read low): 0.982; normalized growth (locus YOL006C, strain TOP1, active compounds read low): 0.921; normalized growth (locus YOL012C, strain htz1): 0.709; normalized growth (locus YOL147C, strain pex11, active compounds read low): 0.975; normalized growth (locus YOR001W, strain rrp6, active compounds read low): 0.0689 (active); normalized growth (locus YOR061W, strain CKA2, active compounds read low): 0.994; normalized growth (locus YOR069W, strain VPS5, active compounds read low): 0.989; normalized growth (locus YOR070C, strain gyp1, active compounds read low): 0.0566 (active); normalized growth (locus YOR080W, strain dia2, active compounds read low): 0.0627 (active); normalized growth (locus YOR083W, strain WHI5, active compounds read low): 0.0603 (active); normalized growth (locus YOR106W, strain vam3, active compounds read low): 0.0687 (active); normalized growth (locus YOR136W, strain idh2, active compounds read low): 0.978; normalized growth (locus YOR144C, strain elg1, active compounds read low): 0.993; normalized growth (locus YOR184W, strain ser1, active compounds read low): 0.979; normalized growth (locus YOR231W, strain MKK1, active compounds read low): 0.118 (active); normalized growth (locus YOR265W, strain rbl2, active compounds read low): 0.0558 (active); normalized growth (locus YOR270C, strain vph1, active compounds read low): 0.113 (active); normalized growth (locus YOR290C, strain snf2, active compounds read low): 0.0666 (active); normalized growth (locus YOR316C, strain cot1, active compounds read low): 0.97; normalized growth (locus YPL051W, strain arl3, active compounds read low): 0.0608 (active); normalized growth (locus YPL055C, strain LGE1, active compounds read low): 0.973; normalized growth (locus YPL078C, strain atp4, active compounds read low): 0.0682 (active); normalized growth (locus YPL106C, strain sse1, active compounds read low): 0.111 (active); normalized growth (locus YPL240C, strain hsp82, active compounds read low): 0.0577 (active); normalized growth (locus YPL241C, strain CIN2, active compounds read low): 0.984; normalized growth (locus YPL256C, strain CLN2, active compounds read low): 0.147 (active); normalized growth (locus YPR119W, strain clb2, active compounds read low): 0.985; normalized growth (locus YPR141C, strain kar3, active compounds read low): 0.979; normalized growth (locus YPR163C, strain tif3, active compounds read low): 0.983; normalized growth (locus YPR167C, strain met16, active compounds read low): 0.986; normalized growth (strain wtn01, active compounds read low): 0.995
